Measurements from PubChem BioAssay AID463173 (ICCB-Longwood Screening Facility, Harvard Medical School, 2010).
Screen size: about 52,000 compounds; about 1,700 (3.3%) were called active. The entries come from a sample that favours actives as a whole. A number with no mark means an inactive call. Cut-off read from the data, not from the text of the source: active = survival mostly below about 52% (no sharp cut-off); inactive = mostly above about 56%.

The molecules below were run on Wild type (assay: growth inhibition of S. aureus wild type versus tarO mutant, primary screen, teichoic acid synthesis inhibitors, RN4220, OD600 (AID 463173)). Settings: S. aureus RN4220 wild type/DeltatarO growth, OD600, 18 h, hits give low values, screened at 18.75 µg/mL (by protocol).

SMILES | survival
Cn1c(CNc2cccc(C(F)(F)F)c2)n[nH]c1=S | 111%
Cc1cccc(Cn2c(=O)n(CCc3ccccc3)c(=O)c3c(C)c(C)sc32)c1 | 90%
CCOc1ccc(N(CC)S(=O)(=O)N2CCCC(C(=O)Nc3cc(Cl)ccc3C)C2)cc1 (configuration not stated) | 79%
CCCC(=O)Nc1cccc(-c2nc3ncccc3o2)c1 | 88%
CN(C)S(=O)(=O)c1ccc2c(c1)N(CC(=O)Nc1ccc(OC(F)(F)F)cc1)C(=O)CS2 | 71%
COC(=O)c1sc(-c2ccccc2)cc1NC(=O)c1cccc(Cl)c1 | 38%
Cc1ccc(Cl)cc1N1CCN(C(=O)C2CCN(Cc3nc(-c4ccc(Cl)cc4)oc3C)CC2)CC1 | -4% (active)
COc1ccc(CNCCNC(=O)c2cccs2)c(OC)c1OC | 108%
COC(=O)c1ccc(NC(=O)CC2C(=O)N(c3ccccc3)C(=O)N2Cc2ccc(F)cc2)cc1 (configuration not stated) | 14% (active)
CC(C)c1ccc(C(=O)Nc2cccc3cccnc23)cc1 | -3% (active)
Cc1oc(C(C)(C)C)cc1C(=O)NC(Cc1ccccc1)C(=O)O (configuration not stated) | 98%
Cc1ccc(C)c(N2CCN(Cc3nnc(-c4ccccc4)o3)CC2)c1 | 87%
CCOc1cccc(CNc2ccc(O)cc2)c1OCc1ccccc1Cl | 54%
O=c1[nH]c2ccc(N=Cc3ccccc3C(F)(F)F)cc2[nH]1 | 116%
Cc1cc(-c2nc3ncccc3o2)ccc1NC(=O)COc1ccc(C(C)(C)C)cc1 | 26% (active)
COCCN1C(=O)c2[nH]nc(-c3ccccc3O)c2C1c1ccc(Cl)c(Cl)c1 (configuration not stated) | 3% (active)
Cc1ccc(NC(=O)C(Cc2ccccc2)n2cccc2)c(C)c1 (configuration not stated) | 81%
CCn1c2c(c(=O)n3ncc(C(=O)Nc4cc(Cl)ccc4OC)c13)CN(Cc1ccc(OC)cc1)CC2 | 72%
COc1ccccc1C(=O)Nc1nnc(SCc2cc(=O)c3ccccc3[nH]2)s1 | 72%
CN(C)C(=O)c1ccc(S(=O)(=O)NCc2ccc(Cl)cc2)s1 | 123%
C/C(=N\Nc1nc2sc3c(c2c2ncnn12)CC(C)(C)OC3)C(=O)O | 102%

SMILES | survival
COc1ccc(CNC(=O)Cn2ncc3c(=O)oc4ccc(C)cc4c32)c(OC)c1 | 113%
CCOc1ccccc1CN1CCc2nc(N3CCN(c4ccccc4F)CC3)ncc2C1 | -6% (active)
CCOc1ccc(CCNC(=O)Cn2ncc3c(=O)oc4ccc(C)cc4c32)cc1 | 80%
Clc1ncnc2sc3c(c12)CCCC3 | 108%
CCCCNC(=O)c1cccc(-n2c(C)nc3cccnc32)c1 | 73%
CCn1cc(C(=O)NCCCOC(C)C)c(=O)c2cc(S(=O)(=O)N3CCOCC3)ccc21 | 131%
Cc1ccc(C)c(N2CCN(S(=O)(=O)c3cn(C)c(C)n3)CC2)c1 | 68%
O=S(=O)(c1ccccc1)n1nc(-c2ccccc2)nc1NCc1ccc(Cl)cc1 | 73%
COc1ccc(CCNC(=O)c2ccc(Cn3c(=O)c4ccccc4n(Cc4ccccc4Cl)c3=O)cc2)cc1OC | 95%
CCCOC(=O)CSc1ncnc2sc3c(c12)CCC(C)C3 (configuration not stated) | 7% (active)
CCCN1CCN(CCCNC(=O)c2ccc3c(c2)sc2nc(-c4ccc(OC)cc4)cn23)CC1 | 81%
Cc1nnc(SCc2cc(=O)n3c(C)cccc3n2)s1 | 81%
CCNc1cc(N2CCN(C3CCCCC3)CC2)c2noc3c2c1C(=O)c1ccccc1-3 | 84%
Cn1cnc2c(=O)oc3ccc(S(=O)(=O)N4CCN(c5ccccc5)CC4)cc3c21 | 87%
CCOc1ccc(CCNC(=O)c2cnc3c(-c4ccc(F)cc4)c(C)nn3c2C)cc1 | 85%
COCCCNC(=O)CN1C(=O)COc2ccc(S(=O)(=O)N3CCCCCC3)cc21 | 77%
Cc1cccc(N2CCN(c3ncnc4c3cnn4-c3ccc(Cl)cc3)CC2C)c1 (configuration not stated) | 83%
CC1=C(c2ccc(C(C)C)cc2)S(=O)(=O)N=C1N1CCC(C(=O)NCc2ccco2)CC1 | 63%
CCCCCn1c(CCCNC(=O)c2cccc(C)c2)nc2ccccc21 | 50%
Cc1nc(CC(=O)Nc2ccc(C)c(C)c2)cs1 | 80%
Cc1ccc(-c2[nH]c3ccccc3c2SCCNC(=O)c2ccc(S(=O)(=O)N3CCOCC3)cc2)cc1 | 81%

SMILES | survival
COc1ccc(CN2C(=O)N(c3ccc(F)cc3)C(=O)C2CC(=O)Nc2ccccc2)cc1 (configuration not stated) | 79%
COc1ccc(Cn2ccc3nc(C)c(C(=O)Nc4ccc(OC)cc4OC)cc3c2=O)cc1 | 0% (active)
CC(C)(C)C1CCc2c(sc(NC(=O)c3ccncc3)c2C(=O)Nc2ccccc2Cl)C1 (configuration not stated) | 84%
CC(C)Sc1ncc(Cl)c(C(=O)Nc2nc3ccc(S(C)(=O)=O)cc3s2)n1 | 112%
O=C(CSc1nnc(NC(=O)Nc2ccccc2)s1)Nc1cccc(F)c1 | 75%
COc1cccc(-n2c(SCC(=O)c3ccc(Cl)cc3)nc3c([nH]c4ccccc43)c2=O)c1 | 45%
O=S(=O)(Nc1ccc(-c2ccc(N3CCCC3)nn2)cc1)c1ccc(OC(F)(F)F)cc1 | -6% (active)
Cn1cnc(S(=O)(=O)N2CCC(C(=O)NCc3ccccc3Cl)CC2)c1 | 128%
CCOC(=O)Cc1c(C)nc2cc(C)nn2c1C | 106%
CNC(=O)Nc1ccc2nc(C)sc2c1 | 112%
O=S(=O)(c1ccccc1)c1nc(-c2ccc(Cl)cc2Cl)oc1N1CCCCC1 | 57%
CCCN(C(=O)c1c(C)oc2ncn(CC(C)C)c(=O)c12)c1ccccc1C | 59%
Oc1ccc(Br)cc1C1CC(c2ccccc2)=NC(c2ccco2)N1 (configuration not stated) | 1% (active)
COc1ccc(N2CCN(c3ncnc4c3nc3n4CCCCC3)CC2)cc1 | 73%
CCc1ccc(NC(=O)COC(=O)CCCC2=NS(=O)(=O)c3ccccc3N2)cc1 | 129%
COc1ccc(NC(=S)N(Cc2ccco2)Cc2cc3cc(C)c(C)cc3[nH]c2=O)cc1 | 103%
Cc1nc2ccn(Cc3cccs3)c(=O)c2cc1C(=O)NCc1ccccc1 | 73%
COc1ccc(CNC(=O)c2cc(=O)[nH]c3ccc(S(=O)(=O)N4CCCC4)cc23)c(OC)c1 | 60%
COc1ccc(C(=O)Nc2cc(-c3nc4ccccc4s3)ccc2OC)cc1 | 5% (active)
CCn1c(C(=O)NCc2ccccc2)cc2sc(Cl)cc21 | 2% (active)
